Test results as given in PubChem BioAssay (NCI).
About 83,000 compounds went through this panel and 20% of them were active in at least one assay; those are over-represented in the sample as a whole.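 Assay: single dose, 48 h. Readout: percent growth (0 = no net growth; negative = cell death). Active: <10.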 Unmarked numbers belong to inactive results. Active and inactive are the calls of the source.

Experiments:
Assay in all cases: NCI-60 one-dose screen, 48 h (100 = growth as untreated, 0 = no growth, -100 = all killed)
Conditions in all cases: 10 µM unless noted
SR leukemia = system: SR leukemia
RPMI-8226 leukemia = system: RPMI-8226 leukemia
OVCAR-8 ovarian = system: OVCAR-8 ovarian
OVCAR-4 ovarian = system: OVCAR-4 ovarian
SK-OV-3 ovarian = system: SK-OV-3 ovarian
IGROV1 ovarian = system: IGROV1 ovarian
OVCAR-3 ovarian = system: OVCAR-3 ovarian
HS 578T breast = system: HS 578T breast
NCI/ADR-RES ovarian = system: NCI/ADR-RES ovarian
OVCAR-5 ovarian = system: OVCAR-5 ovarian

SMILES	growth (SR leukemia) [%]	growth (RPMI-8226 leukemia)	growth (OVCAR-8 ovarian) [%]	growth (OVCAR-4 ovarian) [%]	growth (SK-OV-3 ovarian)	growth (IGROV1 ovarian)	growth (OVCAR-3 ovarian) [%]	growth (HS 578T breast) [%]	growth (NCI/ADR-RES ovarian) [%]	growth (OVCAR-5 ovarian) [%]
COc1cc(NS(=O)(=O)c2ccc(N)cc2)ncn1	97.2	109%	102	114	107%	118%	115	105	103	
Cc1ccc(-c2cc(-c3nnc(SCC(=O)c4ccccc4)o3)c3ccccc3n2)cc1	77.4	106%		86	106%	94.1%	97.7	101	91.9	92
C[C@@H]1CC2C3C[C@H](F)C4=CC(=O)C=C[C@]4(C)[C@@]3(F)[C@@H](O)C[C@]2(C)[C@@]1(O)C(=O)CO (stereo partly drawn)	99	64.8%	82.1	113	65.6%	99.8%	113	112	83.1	
CCCCNc1cc(C(=O)O)cc(S(N)(=O)=O)c1Oc1ccccc1	104	112%	107	105	108%	109%	115	98.5	99.1	
CC(CCC(=O)O)[C@H]1CCC2C3C(=O)C[C@@H]4CC(=O)CC[C@]4(C)C3CC(=O)[C@@]21C (stereo partly drawn)	97.4	98.8%	103	112	106%	105%	117	105	99.7	
CCOc1ccc(Cc2nccc3cc(OCC)c(OCC)cc23)cc1OCC	26.7	47.3%	69.1	54.6	87.2%	16.6%	75	78.1	65.3	
COc1cc2ncnc(Oc3ccc(NC(=O)Nc4ccc(CN5CCOCC5)c(C(F)(F)F)c4)c4ccccc34)c2cc1OC	17.1	-20.4% (active)		13.7	-6.16% (active)	6.05% (active)	31.9	45.5	21.8	50.1
